Among the data in PubChem BioAssay (Tox21) are Potency and activity, negative = inhibition values, retold here.

Inconclusive results are not listed. A call without a number means that no potency is given here. Active and inactive are the calls of the source. Calls come from the whole dose curve; as a rule, active = well fitted inhibition curve with a large enough effect in the repeat runs; inconclusive = weak or mixed curves; inactive = no such curve, though single readings can be large or run the other way.

This test can be described thus: qHTS assay to identify small molecule antagonists of the thyroid receptor (TR) signaling pathway (AID 743065). Note: nearly all actives have a fitted effect of over 55% in size. The following applies: GH3.TRE-Luc, T3-stimulated luciferase inhibition, 23.5 h; series mostly up to 70.3 µM. An excerpt:
U.S. Tox21 Program National Center for Advancing Translational Sciences [NCATS] NIH Chemical Genomics Center [NCGC] U.S. Environmental Protection Agency [EPA] National Institutes of Environmental Health Sciences [NIEHS] National Toxicology Program [NTP] U.S. Food and Drug Administration [FDA] Tox21 Assay Overview: Thyroid receptor (TR), a nuclear hormone receptor, plays an important role in development, proliferation, differentiation, metabolism, brain function, and cardiovascular system. […] To profile the Tox21 10K compound library in TR signaling, a cell-based GH3-TRE-Luc assay (GH3.TRE-Luc cell line, developed by the laboratory of Dr. Albertinka J. Murk, Wageningen University) was used to measure the inhibition of TR. GH3 (rat pituitary tumor) cells stably expressing a TR activity sensor consisting of two TR response elements and a luciferase reporter gene.
Tox21 Assay Protocol Summary: GH3.TRE-Luc cells were dispensed at 1500 cells/4 uL/well into 1536-well white solid bottom plates using a Multidrop Combi dispenser (Thermo Fisher Scientific Inc., Waltham, MA). After the assay plates were incubated at 37 C for 4 hours, 23 nL of library compound or DMSO controls was transferred to the assay plates by a pintool station (Kalypsys, San Diego, CA), followed by addition of 1 ul of T3 (1 nM, final concentration in the wells) to stimulate TR transactivation. The assay plates were incubated at 37 C for 23.5 h, and then 1 uL of CellTiter-Fluor reagent (Promega, Madision, WI) of measuring cytotoxicity was added to each well using a Bioraptr Flying Reagent Dispenser (FRD) workstation (Beckman Coulter, Indianapolis, IN, USA). The plates were incubated at 37 C and 5% CO2 for additional 30 min, and fluorescence intensity was measured by a ViewLux plate reader (PerkinElmer, Shelton, CT). For measuring luciferase reporter gene activity, 4 uL of ONE-Glo Luciferase Assay reagent (Promega) was added to each well using a Bioraptr FRD (Beckman Coulter), followed by 30 min incubation at room temperature. The luminescence intensity of plates was recorded by a ViewLux plate reader (PerkinElmer, Shelton, CT).
For orientation: qHTS replaces the single test concentration by a dilution series.
Turning to `CC1=C(C(=O)O)N2C(=O)[C@@H](NC(=O)[C@H](N)C3=CCC=CC3)[C@H]2SC1`, the Potency result is “inactive”. Turning to `C=C(C)C1CC=C(C)C(=O)C1` (stereo not given), the Potency result was “inactive”. With `CCCCCCCCCCCCCCC(=O)NC(CO)CCCCCCCCCCCCCC` (stereo not given), the Potency entry was “inactive”.

For the molecule `CCCCOC(=O)C(C)O` (stereo not given), the Potency result was “inactive”. Same read-out and setting: under `CCCCCCCCCCOC(C)=O` stands “inactive”.

In the case of `CC(O)CC(C)O` (stereo not given), the Potency result is “inactive”. For `CCC(C)C(C)=O` (stereo not given), the Potency result was “inactive”.

Take `ONc1ccccc1`: the Potency entry was “inactive”. Consider `CC(=O)CC(=O)Nc1ccc(C)cc1C`, for which the Potency result is “inactive”.

For the molecule `OCC1(CO)COCOC1`, the Potency entry is “inactive”. Same read-out and setting: under `Cc1ccc(N)cc1S(=O)(=O)O` stands “inactive”. Take `CC(O)COC(C)(C)C` (stereo not given): the Potency entry was “inactive”. Same read-out and setting: under `CN(C)CCCCl` stands “inactive”; under `CC1=C(C(=O)O)N2C(=O)[C@@H](NC(=O)[C@H](N)c3ccccc3)[C@H]2SC1`, “inactive”. Regarding `O=C1c2ccccc2C(=O)c2cc(Cl)ccc21`, the activity, negative = inhibition is 31.6% [at 8.44 µM] (inactive).

Take `CCCC(=O)OC/C=C(\C)CCC=C(C)C`: the Potency entry was “inactive”.

Take `CN(C)C(C)(C)CO`: the Potency result is “inactive”. On the same count and under the same terms, the result for `CCNC(=O)NCc1cccc(Cl)c1` reads “inactive”. On the same count and under the same terms, under `OCC1CCC(CO)CC1` (stereo not given) stands “inactive”; under `CC(C)C1OCCN1CCOC(=O)NCCCCCCNC(=O)OCCN1CCOC1C(C)C` (stereo not given), “inactive”.

For the molecule `C=CCCCCCCCC`, the Potency entry is “inactive”. With `CCC[C@@H]1C[C@@H](C(=O)N[C@@H]([C@H]2O[C@H](SC)[C@H](O)[C@@H](O)[C@H]2O)[C@@H](C)O)N(C)C1`, the Potency entry is “inactive”.

On to `CC(CO)(CO)CO`, for which the Potency result was “inactive”. As to `C=CC(=O)OCC1CCCO1` (stereo not given), the Potency entry was “inactive”. Turning to `COC(C)(OC)OC`, the Potency entry was “inactive”. The same measure, in the same setting: the result for `O=C(O)CNC(=O)CNC(=O)CNC(=O)CSC(=O)c1ccccc1` reads “inactive”; that for `CC(=O)OCC(=O)Nc1cc(C#N)cc(NC(=O)COC(C)=O)c1Cl`, “inactive”. In the case of `C=CCCCCCCCCC(=O)OCCCC`, the Potency entry was “inactive”.

Regarding `CO[C@@]1(NC(=O)Cc2cccs2)C(=O)N2C(C(=O)O)=C(COC(N)=O)CS[C@@H]21`, the Potency result is “inactive”. Regarding `CC(C)=CCC[C@@](C)(O)[C@H]1CC=C(C)CC1`, the Potency result was “inactive”. For the molecule `CCCCCCCCCCCCCCCCCC#N`, the Potency entry is “inactive”. With `COC(=O)/C=C\C(=O)O`, the Potency entry is “inactive”.

Turning to `OC[C@H]1O[C@@H](O[C@@H]2[C@@H](CO)O[C@](O)(CO)[C@H]2O)[C@H](O)[C@@H](O)[C@H]1O`, the Potency result is “inactive”. On to `CO[Si](CCCn1c(=O)n(CCC[Si](OC)(OC)OC)c(=O)n(CCC[Si](OC)(OC)OC)c1=O)(OC)OC`, for which the Potency result was “inactive”. With `O=C(CCCCC(=O)Nc1c(I)cc(I)c(C(=O)O)c1I)Nc1c(I)cc(I)c(C(=O)O)c1I`, the Potency result was “inactive”.

On to `CC1(C)O[C@H]2CC(=O)OC[C@]23[C@H]2CC[C@@]4(C)[C@H](c5ccoc5)OC(=O)[C@H]5O[C@]54[C@]2(C)C(=O)C[C@@H]13`, for which the Potency entry was “inactive”.

`O=NN(CCCl)C(=O)NC1CCCCC1`: the Potency result was “inactive”. Consider `CCCCSCCCC`, for which the Potency entry is “inactive”. On the same count and under the same terms, the result for `CN(C)CCCO[C@@H]1[C@H]2OC(C)(C)O[C@H]2O[C@@H]1C(O)CO` (stereo not given in full) reads “inactive”; that for `O=C1OCCO1`, “inactive”.
